GFP signal change (wild-type ribosome), OD600 change and RFP signal change data for 30 molecules are collected here from PubChem BioAssay AID720706 (Broad Institute, 2013).

Several values for one entry are separate records, joined by “and”; a condition that tells them apart may be missing. Equal values may be shown once. The campaign covered roughly 350,000 compounds. About 5,500 (1.6%) were called active.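 Rule for the calls: active = significant combined selectivity score with lowered wild-type GFP, culture density cut under 30%, mutant RFP and density less affected; inactive = any of these conditions unmet.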 This excerpt belongs to a sample that is enriched for actives.

The assay in a line: GFP drop in mixed WT/humanized-ribosome E. coli culture – GFP/RFP fluorescence, OD600, single point, bacterial rRNA inhibitor project, primary screen (AID 720706). To be noted: E. coli WT GFP vs humanized-ribosome RFP mutants, 24 h; GFP signal change (wild-type ribosome): stronger effect = lower value, concentration not given here unless noted; OD600 change: measured here: OD600 growth unless noted; RFP signal change: measured here: RFP humanized mutant strains, concentration not given here unless noted.
Turning to `CN(C)CC1Oc2ccccc2OC1(O)c1ccccc1` (stereo not given), the GFP signal change (wild-type ribosome) is -40.9% (active), the OD600 change came to -11.5% and the RFP signal change is -12.2%.
With `C/C(=N/O)c1ccc2ccc3ccccc3c2c1`, the GFP signal change (wild-type ribosome) was -48% (active), the OD600 change was -16.4% and the RFP signal change is -10.4%.
Regarding `Brc1ccc2c(c1)CNCc1cnnn1-2`, the GFP signal change (wild-type ribosome) is 21.4% [stronger effect = lower value, DMSO median 0, no signal -100] (inactive); the OD600 change was 6.17% [measured here: OD600 growth, DMSO median 0, no signal -100]; the RFP signal change is 0.786% [measured here: RFP humanized mutant strains, DMSO median 0, no signal -100, concentration not given here].
Take `FC(F)(F)CN1CC2NC(C1)C2c1ccc(Br)cc1` (stereo not given): the GFP signal change (wild-type ribosome) is -1.54% [stronger effect = lower value, DMSO median 0, no signal -100] (inactive); the OD600 change was -0.568% [measured here: OD600 growth, DMSO median 0, no signal -100]; the RFP signal change was -0.0575% [measured here: RFP humanized mutant strains, DMSO median 0, no signal -100, concentration not given here].
As for `CCC(C)NC1(c2ccccc2)CCCCC1` (stereo not given), the GFP signal change (wild-type ribosome) is 11.4% (inactive), the OD600 change is 7.39% and the RFP signal change is 4.1%.
In the same order, the values of `COC(=O)[C@@H]1[C@@H](CO)[C@@H]2Cn3c(ccc(-c4cccc(C(=O)N(C)C)c4)c3=O)[C@H]1N2C(=O)NC(C)C` are 1.25% (inactive), 8.61% and -0.784%.
As to `O=S(=O)(c1ccccc1)N1CCC2CCNC2C1` (stereo not given), the GFP signal change (wild-type ribosome) was 32.8% [stronger effect = lower value, DMSO median 0, no signal -100] (inactive); the OD600 change is 20.2% [measured here: OD600 growth, DMSO median 0, no signal -100]; the RFP signal change was 4.31% [measured here: RFP humanized mutant strains, DMSO median 0, no signal -100, concentration not given here].
Consider `COC(=O)[C@@H]1[C@@H](CO)[C@@H]2Cn3c(ccc(-c4ccc(F)cc4)c3=O)[C@H]1N2C(C)=O`, for which the GFP signal change (wild-type ribosome) was -1.54% (inactive), the OD600 change is -1.06% and the RFP signal change amounted to -2.02%.
Turning to `C/C=C/c1ccc(C2[C@@H]3CN(S(C)(=O)=O)C[C@H]2N3)cc1` (stereo not given in full), the GFP signal change (wild-type ribosome) was 0.848% [stronger effect = lower value, DMSO median 0, no signal -100] (inactive); the OD600 change was 10.1% [measured here: OD600 growth, DMSO median 0, no signal -100]; the RFP signal change is 0.743% [measured here: RFP humanized mutant strains, DMSO median 0, no signal -100, concentration not given here].
For `O=C1CC(=O)N(Cc2ccccc2)C(=O)N1CCCCCCN1C(=O)CC(=O)N(Cc2ccccc2)C1=O`, in that order: -23.4% (active), 8% and -3.78%.
For the molecule `C=CCN1[C@@H]2CN(S(C)(=O)=O)C[C@H]1C2c1ccc(Br)cc1` (stereo not given in full), the GFP signal change (wild-type ribosome) is 0.44% [stronger effect = lower value, DMSO median 0, no signal -100] (inactive); the OD600 change was -2.24% [measured here: OD600 growth, DMSO median 0, no signal -100]; the RFP signal change was 0.309% [measured here: RFP humanized mutant strains, DMSO median 0, no signal -100, concentration not given here].
For `CCN(CC)c1ccc([N+](=O)[O-])c2cccnc12`, in that order: -44.1% (inactive), -57.8% and -2.59%.
Regarding `O=C(Cc1ccncc1)N1CCCCN2[C@H](CO)[C@@H](c3ccc(C#CC4(O)CCCC4)cc3)[C@H]2C1`, the GFP signal change (wild-type ribosome) is 5.65% (inactive), the OD600 change was determined as 9.16% and the RFP signal change came to 1.41%.
For `O=[N+]([O-])c1cnc2ccc3ccccc3c2c1`, the GFP signal change (wild-type ribosome) was -67.7% (inactive), the OD600 change was -75.7% and the RFP signal change was -31.1%.
Consider `FC(F)(F)CN1CC2C(c3ccc(Br)cc3)C(C1)N2CC1CC1` (stereo not given), for which the GFP signal change (wild-type ribosome) was -5.85% [stronger effect = lower value, DMSO median 0, no signal -100] (inactive); the OD600 change is -3.54% [measured here: OD600 growth, DMSO median 0, no signal -100]; the RFP signal change is -0.25% [measured here: RFP humanized mutant strains, DMSO median 0, no signal -100, concentration not given here].
In the same order, the values of `O=C(Cc1ccccc1)N1CCCCN2[C@H](C1)[C@H](c1ccc(C#CC3(O)CCCC3)cc1)[C@@H]2CO` are -0.103% (inactive), -5.65% and -2.06%.
In the same order, the values of `O=C(O)[C@H]1[C@H](CO)[C@H]2Cn3c(cccc3=O)[C@@H]1N2C(=O)c1ccccc1` are 2.42% (inactive), 7.83% and -1.92%.
In the same order, the values of `CN(c1ccccc1)c1ccc([N+](=O)[O-])c2nonc12` are -8.38% (active), -3.73% and -4.23%.
Regarding `Clc1ccc([C@@H]2CC3CCC2N3)cn1` (stereo not given in full), the GFP signal change (wild-type ribosome) was 0.922% [stronger effect = lower value, DMSO median 0, no signal -100] (inactive); the OD600 change is -1.31% [measured here: OD600 growth, DMSO median 0, no signal -100]; the RFP signal change was -1.9% [measured here: RFP humanized mutant strains, DMSO median 0, no signal -100, concentration not given here].
As to `Cc1ncoc1C(=O)NCC1=C(c2cccc3ccccc23)C[C@@H]2CC[C@H]1N2Cc1ccco1`, the GFP signal change (wild-type ribosome) is 5.41% (inactive), the OD600 change is -0.665% and the RFP signal change is -7.54%.
`CCOc1ccc(-c2cc(C)[n+](CCN(CC)CC)c(-c3ccc(OCC)cc3)c2)cc1`: the GFP signal change (wild-type ribosome) was -47.8% (active), the OD600 change is -15.2% and the RFP signal change was -13.2%.
Consider `CC(=O)N1C[C@@H]2C(c3ccc(Br)cc3)[C@H](C1)N2C` (stereo not given in full), for which the GFP signal change (wild-type ribosome) was -0.325% [stronger effect = lower value, DMSO median 0, no signal -100] (inactive) and 1.25% [stronger effect = lower value, DMSO median 0, no signal -100] (inactive); the OD600 change is 4.6% [measured here: OD600 growth, DMSO median 0, no signal -100] and 7.11% [measured here: OD600 growth, DMSO median 0, no signal -100]; the RFP signal change was -3.94% [measured here: RFP humanized mutant strains, DMSO median 0, no signal -100, concentration not given here] and 0.471% [measured here: RFP humanized mutant strains, DMSO median 0, no signal -100, concentration not given here].
Take `CS(=O)(=O)N1CCC2CCNC2C1` (stereo not given): the GFP signal change (wild-type ribosome) is -44.3% [stronger effect = lower value, DMSO median 0, no signal -100] (inactive); the OD600 change was -74.4% [measured here: OD600 growth, DMSO median 0, no signal -100]; the RFP signal change was -13% [measured here: RFP humanized mutant strains, DMSO median 0, no signal -100, concentration not given here].
For `O=C(CN1CCCC1=O)NCCc1ccccc1`, in that order: 13.1% (inactive), 9.85% and 2.04%.
In the same order, the values of `COc1cccc(-c2ccc3n(c2=O)C[C@@H]2[C@@H](CO)[C@H](C(=O)O)[C@H]3N2C(=O)c2cnccn2)c1` are 0.18% (inactive), 2.71% and -2.44%.
For `C[C@]12CCC3C(CC[C@H]4[C@H](O)[C@H](O)CC[C@]34C)C1CCC2=O` (stereo not given in full), in that order: -22.2% (inactive), -18.8% and 3.96%.
On to `C[C@]12CCC3C(CC[C@H]4C[C@@H](O)CC[C@]34C)C1C[C@@H](O)[C@H]2O` (stereo not given in full), for which the GFP signal change (wild-type ribosome) was -1.03% (inactive), the OD600 change is 2.49% and the RFP signal change turned out to be 0.13%.
In the same order, the values of `CC12CCC3C(CCC4CC(=O)CCC43C)C1CC(=NO)C2=O` (stereo not given) are -22% (active), -9.98% and 4.28%.
`COc1ccccc1CN1[C@@H](CO)[C@@H](c2ccccc2)C12CN(C(=O)Cc1ccccc1)C2`: the GFP signal change (wild-type ribosome) is -13.7% [stronger effect = lower value, DMSO median 0, no signal -100] (inactive); the OD600 change was -27.1% [measured here: OD600 growth, DMSO median 0, no signal -100]; the RFP signal change is -0.899% [measured here: RFP humanized mutant strains, DMSO median 0, no signal -100, concentration not given here].
For `COC(=O)[C@@H]1[C@@H](CO)[C@@H]2Cn3c(ccc(C4=CCCCC4)c3=O)[C@H]1N2CC1CC1`, in that order: -0.199% (inactive), -2.21% and -0.887%.
